Results filed as inconclusive are left out. The source holds several records for some structures; these can differ, active in one and inactive in another. The source made the active and inactive calls. Unless noted, the call rests on the fitted dose curve.
Key:
[1] = Nuclear factor erythroid 2-related factor 2/antioxidant responsive element (Nrf2/ARE) small molecule agonists: qHTS cell viability counter screen in human keratinocytes (AID 1919968; active means well fitted curve in the direction sought with a large enough effect in the repeat runs; an effect the other way counts as inactive or inconclusive; further: nearly all actives have a fitted effect of over 55% in size)
Procedure, shortened: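 Seed 1,500 KeratinoSens cells per well, then incubate 5 h at 37 C/5% CO2. Add compounds in DMSO and incubate 23 h. Add CellTiter-Fluor, wait 1 h and read fluorescence.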

[2] = Nuclear factor erythroid 2-related factor 2/antioxidant responsive element (Nrf2/ARE) small molecule agonists: luciferase reporter gene qHTS assay in human keratinocytes (AID 1919969); further: nearly all actives have a fitted effect of over 35% in size; further: potency means the concentration at half of the fitted maximal effect
[3] = molecular target: Gonadotropin-releasing hormone receptor (Homo sapiens) (UniProt P30968); experiment: Human gonadotropin-releasing hormone receptor (GnRHR) small molecule agonists, calcium flux assay in GnRHR-HEK293 cells (AID 1920063); further: nearly all actives have a fitted effect of over 35% in size
Procedure, shortened: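 Cells: HEK293 stably expressing human GnRHR. Steps: overnight (18 h) culture, 1 h calcium dye loading at 37 C, compound addition, kinetic fluorescence read at 480/540 nm. Each compound tested at 15 concentrations in triplicate.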

[4] = molecular target: KiSS-1 receptor (Homo sapiens) (UniProt Q969F8); experiment: Human kisspeptin (KISS1R) small molecule agonists, calcium flux assay in KISS1R-HEK293 cells (AID 1920064; active means well fitted curve in the direction sought with a large enough effect in the repeat runs; an effect the other way counts as inactive or inconclusive)
Procedure, shortened: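 Cells plated and incubated 18 h; dye added, 1 h at 37 C; compounds in DMSO pinned in; signal read at 480/540 nm every second for 3 min. Each compound tested at 15 concentrations in triplicate.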

[5] = p53 small molecule agonists, cell-based qHTS assay with rat liver microsomes (AID 1963578)
Procedure, shortened: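 Rat liver microsome activation: microsomes 0.5 mg/mL, NADPH 0.5 mg/mL final; p53RE-bla cells, 16 h 37 C; LiveBLAzer readout, 2 h RT dark.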

[6] = p53 small molecule agonists, cell-based qHTS assay with human liver microsomes: qHTS cell viability counter screen (AID 1963579); further: nearly all actives have a fitted effect of over 45% in size
Procedure, shortened: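 Luminescent CellTiter-Glo read-out, 30 min at room temperature, gauged cytotoxicity in p53RE-bla cells exposed 16 h at 37 C to DMSO-dissolved compounds with metabolic activation by human liver microsomes and NADPH, each 0.5 mg/mL final.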

[7] = p53 small molecule agonists, cell-based qHTS assay with rat liver microsomes: qHTS cell viability counter screen (AID 1963580); further: nearly all actives have a fitted effect of over 45% in size
Procedure, shortened: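 In HCT-116 cells carrying a p53 response element-bla reporter, compounds were metabolically activated in situ by rat liver microsomes with NADPH over 16 h. Cell ATP content then served as the cytotoxicity measure.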

[8] = p53 small molecule agonists, cell-based qHTS assay: qHTS cell viability counter screen (AID 1963581); further: nearly all actives have a fitted effect of over 45% in size
Procedure, shortened: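 Cells: HCT-116 with p53 response element-driven beta-lactamase. Treatment: 16 h, 37 C, compounds in DMSO. Read: CellTiter-Glo luminescence after 30 min RT.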

[9] = p53 small molecule agonists, cell-based qHTS assay (AID 1963582; active means well fitted activation curve with a large enough effect in the signal ratio in the repeat runs, not every such curve was filed as active; the % refers to the signal ratio)
Procedure, shortened: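 Quantitative HTS in p53RE-bla cells: after a 5 h settling period, compounds delivered in DMSO were left on cells for 16 h at 37 C, and reporter induction was measured as fluorescence following 2 h substrate loading.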

[10] = molecular target: 5-hydroxytryptamine receptor 2A (Homo sapiens) (UniProt P28223); experiment: 5-hydroxytryptamine receptor 2A (HTR2A) small molecule antagonists, cell-based qHTS assay (AID 1963586); further: nearly all actives have a fitted effect of over 45% in size; further: potency means the concentration at half of the fitted maximal effect
Procedure, shortened: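 Antagonist-mode intracellular calcium assay: DOI (4 nM) added after 5 min compound pre-incubation at room temperature to dye-loaded HTR2A-CHO cells. Fluorescence followed for 3 min, sampled every second.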

[11] = molecular target: 5-hydroxytryptamine receptor 2A (Homo sapiens) (UniProt P28223); experiment: 5-hydroxytryptamine receptor 2A (HTR2A) small molecule agonists, cell-based qHTS assay (AID 1963587); further: nearly all actives have a fitted effect of over 30% in size; further: potency means the concentration at half of the fitted maximal effect
Procedure, shortened: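 HTR2A-CHO cells, plated 18 h at 37 C/5% CO2, dye-loaded 1 h at 37 C; compounds in DMSO added by pin tool (agonist mode). Intracellular calcium flux read as kinetic fluorescence on FDSS over 2 min at 1 s intervals.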

[12] = molecular target: Muscarinic acetylcholine receptor M1 (Homo sapiens) (UniProt P11229); experiment: Cholinergic receptor muscarinic 1 (CHRM1) small molecule antagonists, cell-based qHTS assay (AID 1963588); further: nearly all actives have a fitted effect of over 40% in size
Procedure, shortened: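 CHRM1-CHO calcium-flux assay, antagonist mode. Cells were seeded 18 h, dye-loaded 1 h at 37 C and given compound for 5 min at RT, then acetylcholine was added at 50nM. FDSS fluorescence was read 3 min; 15 concentrations, three runs.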

[13] = molecular target: Muscarinic acetylcholine receptor M1 (Homo sapiens) (UniProt P11229); experiment: Cholinergic receptor muscarinic 1 (CHRM1) small molecule agonists, cell-based qHTS assay (AID 1963589); further: nearly all actives have a fitted effect of over 35% in size; further: potency means the concentration at half of the fitted maximal effect
Procedure, shortened: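 Agonist-mode qHTS in CHO cells stably carrying human muscarinic M1. Intracellular calcium is tracked by fluorescence every second after compound transfer; each compound runs at 15 concentrations in three independent runs.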

[14] = cAMP Responsive Elements (CRE) small molecule antagonists, cell-based qHTS assay (AID 1963591; active means well fitted inhibition curve with a large enough effect in the signal ratio in the repeat runs, not every such curve was filed as active; the % refers to the signal ratio)
Procedure, shortened: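 Antagonist mode: test compounds are co-incubated with the adenylyl cyclase activator NKH477 (0.25 uM final) on CRE-bla HEK293T cells for 3 h at 37 °C, followed by LiveBLAzer substrate loading.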

[15] = molecular target: Beta-2 adrenergic receptor (Homo sapiens) (UniProt P07550); experiment: Adrenergic beta2 receptor (ADRB2) small molecule agonists, cell-based qHTS assay (AID 1963593);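 further: CHO cells stably overexpressing human ADRB2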
Procedure, shortened: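 CHO cells stably over-expressing ADRB2 were plated overnight at 37C, then dosed with compounds plus a stimulation mix containing 100uM IBMX and 25uM Ro-20-1724 for 0.5hr at room temperature. cAMP was measured by HTRF competition, 1hr.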

[16] = molecular target: D(2) dopamine receptor (Homo sapiens) (UniProt P14416); experiment: Dopamine D2 receptor (DRD2) small molecule agonists, cell-based qHTS assay (AID 1963594); further: nearly all actives have a fitted effect of over 35% in size
Procedure, shortened: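 HEK293 cells stably expressing DRD2 were cultured 24 h at 37 C, then given Ro20-1724 (0.1 mM final) and compounds for 10 min at room temperature. NKH477 (200nM) was then added for 30 min. cAMP was read by HTRF.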

[17] = molecular target: D(2) dopamine receptor (Homo sapiens) (UniProt P14416); experiment: Dopamine D2 receptor (DRD2) small molecule antagonists, cell-based qHTS assay (AID 1963595; active means well fitted inhibition curve with a large enough effect in the signal ratio in the repeat runs, with a control signal flat; the % refers to the signal ratio)
Procedure, shortened: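 DRD2-HEK293; 0.1 mM Ro20-1724; cpd 10 min RT; NKH477 200 nM + quinpirole 12 nM, 30 min RT; HTRF cAMP (cAMP-d2/anti-cAMP cryptate), 665/620 nm ratio after 1 h.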

[18] = cAMP Responsive Elements (CRE) small molecule agonists, cell-based qHTS assay (AID 1963590)
Procedure, shortened: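 Agonist mode qHTS in CRE-bla HEK 293T cells: compounds dosed from DMSO for 3 h at 37 C/5% CO2, followed by LiveBLAzer B/G FRET substrate for 2 h at room temperature.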

[19] = molecular target: Beta-2 adrenergic receptor (Homo sapiens) (UniProt P07550); experiment: Adrenergic beta2 receptor (ADRB2) small molecule antagonists, cell-based qHTS assay (AID 1963592); further: series mostly up to about 92 µM; nearly all actives have a fitted effect of over 50% in size
Procedure, shortened: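 Cells (CHO, stable ADRB2 overexpression) incubated 18-20hr at 37C; compounds added from DMSO; agonist mix (1nM isoproterenol, 100uM IBMX, 25uM Ro-20-1724) added; 0.5hr RT; d2-cAMP and anti-cAMP-cryptate added; 1hr RT; 665/615 nm read.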

[20] = G protein-coupled receptor (GPCR) small molecule agonists, calcium flux assay: HEK293 wild type cell line counter screen (AID 1920065)
Procedure, shortened: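 Counter-screen of the Tox21 10K library for non-specific calcium release: dye-loaded cells received compounds in DMSO and were monitored by kinetic fluorescence (480/540 nm, 3 min). Fifteen concentrations, run in triplicate.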
On the % scale 0 is the no-effect control and ±100 the full control effect.

Gonadotropin-releasing hormone receptor (Homo sapiens), sequence (P30968 whole entry, looked up): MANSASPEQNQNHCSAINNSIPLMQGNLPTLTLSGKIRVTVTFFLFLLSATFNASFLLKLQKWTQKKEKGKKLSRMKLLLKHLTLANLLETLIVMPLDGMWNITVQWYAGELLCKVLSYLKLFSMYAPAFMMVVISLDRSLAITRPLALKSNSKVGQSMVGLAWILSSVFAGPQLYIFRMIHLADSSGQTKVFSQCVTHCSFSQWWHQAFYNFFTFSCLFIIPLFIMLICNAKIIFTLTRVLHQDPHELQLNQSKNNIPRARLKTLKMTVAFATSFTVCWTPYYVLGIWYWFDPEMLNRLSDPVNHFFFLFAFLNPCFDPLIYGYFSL
5-hydroxytryptamine receptor 2A (Homo sapiens), sequence (P28223 whole entry, looked up): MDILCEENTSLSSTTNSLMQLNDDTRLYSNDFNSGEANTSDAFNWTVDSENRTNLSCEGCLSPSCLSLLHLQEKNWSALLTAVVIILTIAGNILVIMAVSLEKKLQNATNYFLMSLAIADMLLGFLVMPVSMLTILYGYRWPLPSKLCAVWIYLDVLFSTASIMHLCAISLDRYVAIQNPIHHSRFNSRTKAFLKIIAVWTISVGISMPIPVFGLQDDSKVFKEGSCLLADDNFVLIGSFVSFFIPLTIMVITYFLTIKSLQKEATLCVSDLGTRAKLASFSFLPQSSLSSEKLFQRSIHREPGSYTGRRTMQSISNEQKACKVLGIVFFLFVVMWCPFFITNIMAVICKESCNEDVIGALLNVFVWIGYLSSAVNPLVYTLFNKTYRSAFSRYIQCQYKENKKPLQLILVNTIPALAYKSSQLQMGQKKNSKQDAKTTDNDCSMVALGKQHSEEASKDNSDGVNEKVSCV
KiSS-1 receptor (Homo sapiens), sequence (Q969F8 whole entry, looked up): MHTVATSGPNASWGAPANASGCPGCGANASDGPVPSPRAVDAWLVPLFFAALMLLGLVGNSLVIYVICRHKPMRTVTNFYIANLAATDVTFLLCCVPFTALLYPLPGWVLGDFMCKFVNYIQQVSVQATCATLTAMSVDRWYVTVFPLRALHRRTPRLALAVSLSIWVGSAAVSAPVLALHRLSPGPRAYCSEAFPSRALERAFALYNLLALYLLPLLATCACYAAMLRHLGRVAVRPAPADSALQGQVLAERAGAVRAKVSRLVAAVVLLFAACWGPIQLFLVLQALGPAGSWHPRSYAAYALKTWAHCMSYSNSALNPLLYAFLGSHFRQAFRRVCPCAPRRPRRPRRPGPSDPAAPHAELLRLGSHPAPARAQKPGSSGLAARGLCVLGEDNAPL
Beta-2 adrenergic receptor (Homo sapiens), sequence (P07550 whole entry, looked up): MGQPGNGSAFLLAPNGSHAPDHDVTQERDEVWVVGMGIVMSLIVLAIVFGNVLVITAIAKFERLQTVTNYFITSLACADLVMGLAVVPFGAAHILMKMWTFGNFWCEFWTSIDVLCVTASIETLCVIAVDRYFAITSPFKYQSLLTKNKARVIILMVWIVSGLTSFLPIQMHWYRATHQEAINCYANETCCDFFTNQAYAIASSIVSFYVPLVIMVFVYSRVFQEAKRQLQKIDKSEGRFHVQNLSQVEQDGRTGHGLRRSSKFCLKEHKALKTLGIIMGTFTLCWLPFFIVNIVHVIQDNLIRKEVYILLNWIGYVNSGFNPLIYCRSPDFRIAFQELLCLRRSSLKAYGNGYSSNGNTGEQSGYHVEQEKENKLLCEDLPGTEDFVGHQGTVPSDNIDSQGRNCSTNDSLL
D(2) dopamine receptor (Homo sapiens), sequence (P14416 whole entry, looked up): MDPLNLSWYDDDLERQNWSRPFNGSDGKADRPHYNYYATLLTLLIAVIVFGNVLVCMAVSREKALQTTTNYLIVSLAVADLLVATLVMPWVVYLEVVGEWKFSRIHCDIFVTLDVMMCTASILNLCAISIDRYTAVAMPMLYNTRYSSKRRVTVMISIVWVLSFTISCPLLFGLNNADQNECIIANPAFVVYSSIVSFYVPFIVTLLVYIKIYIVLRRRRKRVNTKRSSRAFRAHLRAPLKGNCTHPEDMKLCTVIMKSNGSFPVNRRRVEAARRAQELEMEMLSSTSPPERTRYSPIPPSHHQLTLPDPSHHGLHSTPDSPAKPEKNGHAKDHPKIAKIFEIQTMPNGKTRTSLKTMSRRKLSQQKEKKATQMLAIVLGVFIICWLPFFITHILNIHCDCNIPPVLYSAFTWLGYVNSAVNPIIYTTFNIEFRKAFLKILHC
Muscarinic acetylcholine receptor M1 (Homo sapiens), sequence (P11229 whole entry, looked up): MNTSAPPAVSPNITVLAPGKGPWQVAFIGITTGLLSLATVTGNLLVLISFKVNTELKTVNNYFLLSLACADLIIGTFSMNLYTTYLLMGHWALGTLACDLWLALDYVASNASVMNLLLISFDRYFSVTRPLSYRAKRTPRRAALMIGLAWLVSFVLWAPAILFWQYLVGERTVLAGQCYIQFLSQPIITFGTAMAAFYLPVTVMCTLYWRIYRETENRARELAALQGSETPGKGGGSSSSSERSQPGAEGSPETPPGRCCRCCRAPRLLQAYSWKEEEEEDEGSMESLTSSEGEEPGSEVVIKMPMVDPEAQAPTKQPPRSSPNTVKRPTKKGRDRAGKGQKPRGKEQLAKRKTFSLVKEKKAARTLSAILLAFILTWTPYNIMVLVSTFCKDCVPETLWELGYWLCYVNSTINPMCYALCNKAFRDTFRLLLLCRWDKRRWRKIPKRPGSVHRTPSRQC

ClC(Cl)(Cl)Br
inactive: Potency [1] | Potency [2] | Potency [3] | Potency [4] | Potency [5] | Potency [6] | Potency [7] | Potency [8] | Potency [9] | Potency [10] | Potency [11] | Potency [12] | Potency [13] | activity change, negative = inhibition [14] 0.761% [at 18.9 µM] | Potency [15] | Potency [16] | Potency [17]

O=[N+]([O-])CCO
inactive: Potency [1] | Potency [2] | Potency [3] | Potency [4] | Potency [5] | Potency [6] | Potency [7] | Potency [8] | Potency [9] | Potency [10] | Potency [11] | Potency [12] | Potency [13] | Potency [18] | Potency [14] | Potency [19] | Potency [15] | Potency [16] | Potency [17]

CC(C)C1(C)N=C(c2ncccc2C(=O)O)NC1=O (stereo not given)
inactive: Potency [1] | Potency [2] | Potency [3] | Potency [4] | Potency [20] | Potency [6] | Potency [8] | Potency [9] | Potency [10] | Potency [12] | Potency [13] | Potency [18] | Potency [14] | Potency [19] | Potency [15] | Potency [16] | Potency [17]

CC1CC(=O)O1 (stereo not given)
inactive: Potency [1] | Potency [2] | Potency [3] | Potency [4] | Potency [20] | Potency [6] | Potency [7] | Potency [10] | Potency [11] | Potency [12] | Potency [13] | Potency [18] | Potency [14] | Potency [16] | Potency [17]

CC1(C)[C@H](C(=O)O[C@H](C#N)c2cccc(Oc3ccccc3)c2)[C@@H]1/C=C(\Cl)C(F)(F)F
inactive: Potency [1] | Potency [2] | Potency [3] | Potency [4] | Potency [5] | Potency [6] | Potency [7] | Potency [8] | Potency [9] | Potency [10] | Potency [11] | Potency [12] | Potency [13] | Potency [14] | Potency [19] | Potency [15] | Potency [16]

C=CC1(C)OC(=O)N(c2cc(Cl)cc(Cl)c2)C1=O (stereo not given)
inactive: Potency [1] | Potency [3] | Potency [20] | Potency [5] | Potency [6] | Potency [7] | Potency [8] | Potency [9] | Potency [10] | Potency [11] | Potency [13] | Potency [18] | Potency [14] | Potency [19] | Potency [15] | Potency [16] | Potency [17]
68.2 µM (active) and inactive: Potency [2]

Cc1cccc(C)c1NC(=O)CN1CCCC1=O
inactive: Potency [1] | Potency [2] | Potency [3] | Potency [20] | Potency [5] | Potency [6] | Potency [7] | Potency [8] | Potency [9] | Potency [10] | Potency [11] | Potency [12] | Potency [13] | Potency [18] | Potency [14] | Potency [19] | Potency [16] | Potency [17]

C(CCOCC1CO1)COCC1CO1 (stereo not given)
active: Potency [2] 30.2 µM
inactive: Potency [1] | Potency [3] | Potency [20] | Potency [5] | Potency [6] | Potency [7] | Potency [8] | Potency [9] | Potency [10] | Potency [12] | Potency [18] | Potency [14] | Potency [19] | Potency [16] | Potency [17]

NCc1cccnc1
inactive: Potency [1] | Potency [2] | Potency [3] | Potency [4] | Potency [5] | Potency [6] | Potency [7] | Potency [8] | Potency [9] | Potency [10] | Potency [11] | Potency [12] | Potency [13] | Potency [18] | Potency [14] | Potency [19] | Potency [15] | Potency [16] | Potency [17]

COc1ccccc1N
61.1 µM (active) and inactive: Potency [2]
inactive: Potency [1] | Potency [3] | Potency [4] | Potency [6] | Potency [7] | Potency [8] | Potency [18] | Potency [14] | Potency [19] | Potency [15] | Potency [16] | Potency [17]

CCC(=O)O[C@@H]1C=C2CCC3C(CCC4(C)C3CC[C@@H]4OC(=O)CC)C2CC1 (stereo not given in full)
inactive: Potency [1] | Potency [2] | Potency [3] | Potency [4] | Potency [5] | Potency [6] | Potency [7] | Potency [8] | Potency [9] | Potency [10] | Potency [11] | Potency [12] | Potency [13] | Potency [18] | Potency [14] | Potency [19] | Potency [16] | Potency [17]

c1ccc(N2CCNCC2)cc1
inactive: Potency [1] | Potency [2] | Potency [3] | Potency [4] | Potency [5] | Potency [6] | Potency [8] | Potency [9] | Potency [12] | Potency [13] | Potency [18] | Potency [14] | Potency [19] | Potency [15] | Potency [16] | Potency [17]
active: Potency [10] 818 nM | Potency [11] 601 nM

O=C1CCCN1
inactive: Potency [1] | Potency [2] | Potency [3] | Potency [4] | Potency [7] | Potency [8] | Potency [10] | Potency [11] | Potency [12] | Potency [18] | Potency [14] | Potency [19] | Potency [16] | Potency [17]
49.5 µM (active) and inactive: Potency [13]

— PubChem BioAssay (Tox21)
